In PubChem BioAssay one finds composite z-score and z-score data, which are given here for five compounds.

Activity calls are given as the source filed them. Unless noted, the rule behind the calls is not given here.

Assay [1] can be described thus: anti-His antibody binders, primary screen, artefact control for SMM control protein annotation, biochemical, small-molecule microarray, 635 nm fluorescence (AID 1128).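 Note: score merges feature fluorescence with signal-to-noise for each printed compound spot.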 The note with it: anti-His Alexa647 antibody binding, higher = more signal.
Assay [2] has as its system Human papillomavirus type 1a E7 protein (residues 1-88). Kind of assay: HPV1a E7 small-molecule binders, primary screen, biochemical, small-molecule microarray, residues 1-88, 635 nm (AID 1129). The note with it: small-molecule microarray binding, fluorescence 635 nm; higher = more signal.
Assay [3] deals with Focal adhesion kinase 1 (Homo sapiens) (UniProt Q05397). Kind of assay: small-molecule microarray binders of FAK, primary screen, biochemical, 635/667 nm fluorescence, BSA, DTT (AID 1130).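 Note: composite of spot emission at 667 nm and signal to noise over triplicate slides.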 Conditions: PTK2 binding, 635 nm fluorescence, higher = more signal.
Chain of Focal adhesion kinase 1 (Homo sapiens) (Q05397 whole entry, looked up): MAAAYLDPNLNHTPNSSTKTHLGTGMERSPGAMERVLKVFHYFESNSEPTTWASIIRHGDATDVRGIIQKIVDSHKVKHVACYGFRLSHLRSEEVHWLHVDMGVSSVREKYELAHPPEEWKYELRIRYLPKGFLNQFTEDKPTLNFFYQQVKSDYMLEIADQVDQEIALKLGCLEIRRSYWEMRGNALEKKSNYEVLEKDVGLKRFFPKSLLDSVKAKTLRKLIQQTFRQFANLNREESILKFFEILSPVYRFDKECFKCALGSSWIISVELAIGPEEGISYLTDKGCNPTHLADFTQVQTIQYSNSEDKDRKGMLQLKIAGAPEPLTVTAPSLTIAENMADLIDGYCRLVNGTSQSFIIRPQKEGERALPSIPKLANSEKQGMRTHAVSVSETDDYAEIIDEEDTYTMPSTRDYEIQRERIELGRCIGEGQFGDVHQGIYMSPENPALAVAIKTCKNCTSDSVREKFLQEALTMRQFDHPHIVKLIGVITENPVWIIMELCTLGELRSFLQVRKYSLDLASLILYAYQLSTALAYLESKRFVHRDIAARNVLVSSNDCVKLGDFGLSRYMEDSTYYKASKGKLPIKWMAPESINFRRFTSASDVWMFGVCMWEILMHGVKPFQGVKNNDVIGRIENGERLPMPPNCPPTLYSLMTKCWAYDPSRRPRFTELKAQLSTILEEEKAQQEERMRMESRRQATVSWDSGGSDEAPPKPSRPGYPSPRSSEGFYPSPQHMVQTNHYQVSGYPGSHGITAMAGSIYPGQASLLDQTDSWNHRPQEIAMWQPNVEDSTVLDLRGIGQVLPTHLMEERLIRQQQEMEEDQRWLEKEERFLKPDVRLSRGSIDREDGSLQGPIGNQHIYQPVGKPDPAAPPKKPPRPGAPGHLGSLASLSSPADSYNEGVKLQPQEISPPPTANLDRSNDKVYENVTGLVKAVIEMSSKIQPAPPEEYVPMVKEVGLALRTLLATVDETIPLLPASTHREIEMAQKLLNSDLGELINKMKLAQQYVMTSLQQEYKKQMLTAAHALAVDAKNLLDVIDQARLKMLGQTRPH
Assay [4] relates to Fibrinogen (Alexa647-labelled). Kind of assay: fibrinogen binders on compound microarrays, profiling panel, artefact control for SMM control-protein annotation, biochemical, small-molecule microarray, 635/667 nm fluorescence (AID 1131).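 Note: z-score merges 667 nm fluorescence with per-spot signal-to-noise over triplicate slides.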 Conditions: fibrinogen-A647 binding fluorescence, higher = more signal.
Assay [5] deals with Follistatin (Homo sapiens) (UniProt P19883). In words: follistatin binders on small-molecule microarrays, primary screen, biochemical, small-molecule microarray, 635/667 nm fluorescence (AID 1132). The note with it: FST binding, 635 nm fluorescence, higher = more signal.
Chain of Follistatin (Homo sapiens) (P19883 whole entry, looked up): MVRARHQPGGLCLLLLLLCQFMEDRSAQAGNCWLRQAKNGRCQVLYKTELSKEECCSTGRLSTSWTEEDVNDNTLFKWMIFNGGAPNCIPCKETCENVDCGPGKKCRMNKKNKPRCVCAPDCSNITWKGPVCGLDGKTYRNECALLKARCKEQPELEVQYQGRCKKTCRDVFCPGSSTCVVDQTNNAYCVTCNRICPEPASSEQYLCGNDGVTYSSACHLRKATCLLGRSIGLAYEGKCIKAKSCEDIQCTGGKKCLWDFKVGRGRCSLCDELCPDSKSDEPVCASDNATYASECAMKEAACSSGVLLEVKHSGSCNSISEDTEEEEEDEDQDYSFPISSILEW
Assay [6] has as its target Fibroblast growth factor 2 (Homo sapiens) (UniProt P09038). Kind of assay: FGF2 binders on small-molecule microarrays, primary screen, biochemical, small-molecule microarray, 635/667 nm fluorescence (AID 1133). Conditions: small-molecule microarray binding, FGF2, fluorescence 635/667; higher = more signal.
Assay [7] in a line: mitochondrial membrane potential change in A549 cells, profiling panel, cell-based, JC-1 fluorescence, basal, 24 h, 100 nL (AID 1138).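 Note: A549 lung adenocarcinoma cells under basal conditions with no added stimulus; test concentration not given here.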 Conditions: higher = more signal.
Another assay deals with Lefty1. In words: Lefty1 binders on small-molecule microarrays, primary screen, biochemical, small-molecule microarray, 635/667 nm fluorescence (AID 1139). The note with it: small-molecule microarray binding, fluorescence 635/667; higher = more signal.
In assay [8] the test system is wheat germ agglutinin (Triticum aestivum), Alexa647-labelled. Kind of assay: wheat germ agglutinin binders on compound microarrays, profiling panel, artefact control for SMM control-protein annotation, biochemical, small-molecule microarray, 635/667 nm fluorescence (AID 1140).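 Note: score merges 667 nm feature emission with signal to noise over triplicate slides.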 Conditions: WGA-A647 binding, 635 nm fluorescence, higher = more signal.
The target of assay [9] is Luciferin 4-monooxygenase (Photinus pyralis) (UniProt P08659). In words: firefly luciferase enzyme inhibitors, primary screen, biochemical, luminescence, purified enzyme, 2006 set (AID 1141).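 Note: cell-free assay with purified firefly luciferase at 100 ng per well in PBS; test concentration not given here.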 Conditions: SteadyGlo luminescence, 30 min, higher = more signal, called active from +8 up or from −8 down.
Chain of Luciferin 4-monooxygenase (Photinus pyralis) (P08659 whole entry, looked up): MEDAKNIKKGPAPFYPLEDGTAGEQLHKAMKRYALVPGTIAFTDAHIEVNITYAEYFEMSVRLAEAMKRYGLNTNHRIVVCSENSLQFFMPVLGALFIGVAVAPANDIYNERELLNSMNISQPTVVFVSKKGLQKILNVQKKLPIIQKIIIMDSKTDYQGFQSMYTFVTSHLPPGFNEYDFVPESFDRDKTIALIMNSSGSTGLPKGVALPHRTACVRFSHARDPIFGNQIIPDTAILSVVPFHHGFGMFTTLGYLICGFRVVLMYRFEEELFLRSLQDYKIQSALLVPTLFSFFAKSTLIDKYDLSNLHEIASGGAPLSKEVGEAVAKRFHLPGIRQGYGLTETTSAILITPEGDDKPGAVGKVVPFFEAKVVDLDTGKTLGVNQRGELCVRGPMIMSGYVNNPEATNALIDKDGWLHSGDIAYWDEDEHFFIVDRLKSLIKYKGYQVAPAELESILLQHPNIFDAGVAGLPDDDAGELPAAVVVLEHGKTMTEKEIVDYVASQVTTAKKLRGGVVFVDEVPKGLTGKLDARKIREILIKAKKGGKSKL
The subject of assay [10] is Wnt5a (protein binding on small-molecule microarray). Kind of assay: Wnt5a binders on small-molecule microarray, primary screen, biophysical, 635/667 nm fluorescence (AID 1142).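 Note: fluorescence read at 667 nm with signal to noise per printed feature.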 Conditions: 635 nm fluorescence, higher = more signal.
Assay [11] can be described thus: cell viability in Huh7 cells, primary screen, cytotoxicity control for HCV replication inhibitor project, CellTiter-Glo luminescence, basal, 48 h (AID 1143).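 Note: Huh7 hepatoma cells carrying a hepatitis C replication reporter with no stimulus; test concentration not given here.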 The note with it: Huh7 HCV replicon, higher = more signal, called active from +8 up or from −8 down. (ATP-based viability assays read luminescence as a measure of living cells.)
Assay [12] in a line: P. aeruginosa biofilm formation inhibitors, primary screen, PAO1 strain, BacTiter-Glo luminescence, LB-PBS (AID 1144). The note with it: 12 h, higher = more signal.
A short description of assay [13]: CREB reporter modulators without forskolin, primary screen, cell-based, PC12, CRE-LacZ reporter, unstimulated (AID 1145). The note with it: no forskolin, luminescence, 4.5 h, higher = more signal, called active from +8 up or from −8 down.
The nature of assay [14]: CREB reporter modulators under forskolin, primary screen, cell-based, PC12, CRE-LacZ reporter, forskolin-stimulated (AID 1146).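 Note: PC12 cells with 6xCRE LacZ reporter stimulated by forskolin 10 µM; beta-galactosidase reporter signal reflecting CREB driven transcription.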 Conditions: luminescence, 4.5 h, higher = more signal, called active from +8 up or from −8 down.
Assay [15] addresses Streptavidin (Streptomyces avidinii) (UniProt P22629). Kind of assay: streptavidin binders on small-molecule microarray, primary screen, artefact control for SMM compound annotation, biophysical, 635/667 nm fluorescence (AID 1147).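 Note: signal reflects streptavidin binding to arrayed compounds as a control protein.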 The note with it: streptavidin binding, higher = more signal.
The nature of assay [16]: small-molecule binders of probe aInhba, primary screen, biochemical, small-molecule microarray, 635/667 nm fluorescence (AID 1148).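 Note: score merges 667nm spot fluorescence with signal-to-noise for antibody binding to printed compounds.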 Conditions: higher = more signal.
Assay [17] concerns the target Torsin-1A (Homo sapiens) (UniProt O14656). Kind of assay: torsin A binders from cell lysate, primary screen, small-molecule microarray, wild-type, 635/667 nm (AID 1149). Conditions: COS7 hTOR1A-WT lysate, 635 nm fluorescence, higher = more signal.
The target is the same in assay [18]. In words: small-molecule binders of mutant TOR1A in lysate, primary screen, cell lysate, small-molecule microarray, COS7 lysate, 635/667 nm fluorescence (AID 1150).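 Note: score pools 667 nm emission and signal to noise measuring lysate protein binding.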 The note with it: COS7 hTOR1A mutant lysate, 635 nm fluorescence, higher = more signal.
Assay [19] has as its system Sonic hedgehog protein (Shh). In words: small-molecule binders of Shh protein, primary screen, biochemical, small-molecule microarray, 635/667 nm fluorescence (AID 1151).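 Note: Shh protein binding to compounds spotted on small-molecule microarray slides; score combines spot fluorescence intensity with signal-to-noise across triplicate slides.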 Conditions: small-molecule microarray binding, 635 nm fluorescence; higher = more signal.

Chain of Torsin-1A (Homo sapiens) (O14656 whole entry, looked up): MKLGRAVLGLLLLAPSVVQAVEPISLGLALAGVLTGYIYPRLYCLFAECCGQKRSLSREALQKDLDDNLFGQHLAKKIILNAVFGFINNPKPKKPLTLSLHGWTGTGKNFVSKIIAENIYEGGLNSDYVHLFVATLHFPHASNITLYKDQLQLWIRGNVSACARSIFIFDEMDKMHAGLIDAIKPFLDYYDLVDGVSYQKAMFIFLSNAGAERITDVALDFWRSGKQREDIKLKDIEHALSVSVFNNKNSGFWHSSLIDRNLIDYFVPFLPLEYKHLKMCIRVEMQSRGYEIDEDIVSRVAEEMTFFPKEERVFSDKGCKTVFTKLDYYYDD
Chain of Streptavidin (Streptomyces avidinii) (P22629 whole entry, looked up): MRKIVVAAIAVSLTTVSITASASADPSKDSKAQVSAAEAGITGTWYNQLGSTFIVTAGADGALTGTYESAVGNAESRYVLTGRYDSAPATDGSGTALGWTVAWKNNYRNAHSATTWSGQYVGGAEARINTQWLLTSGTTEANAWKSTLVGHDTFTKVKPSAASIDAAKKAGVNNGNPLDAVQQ
Chain of Fibroblast growth factor 2 (Homo sapiens) (P09038 whole entry, looked up): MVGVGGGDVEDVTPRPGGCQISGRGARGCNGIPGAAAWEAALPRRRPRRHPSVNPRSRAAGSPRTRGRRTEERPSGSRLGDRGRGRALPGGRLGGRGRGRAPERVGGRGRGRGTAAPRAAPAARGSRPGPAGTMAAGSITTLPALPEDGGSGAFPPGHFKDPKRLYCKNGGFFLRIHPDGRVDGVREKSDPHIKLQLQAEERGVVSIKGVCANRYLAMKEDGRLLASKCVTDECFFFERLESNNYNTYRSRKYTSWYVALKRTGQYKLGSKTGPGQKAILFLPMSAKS

In the case of `COCCOC(=O)N1C(=O)[C@@]2(c3cc(C#CC4(O)CCCCCC4)ccc31)[C@H](C(=O)N1CCc3cc(OC)c(OC)cc3C1)[C@H]1C(=O)O[C@H](c3ccccc3)[C@H](c3ccccc3)N1[C@@H]2c1ccccc1OCCO`, the composite z-score is 1.07 in [1]; 1.17 in [2]; 0.32 in [3]; 0.608 in [4]; 1.36 in assay [5]; 1.48 in assay [6]. Moreover, the composite z-score in the assay with Lefty1 worked out at 1.28; in assay [8], 0.859; in [10], 0.855; in assay [15], 0.149; in [16], 0.448; with Torsin-1A (Homo sapiens) [17], 0.0869. The composite z-score worked out at 0.326 with Torsin-1A (Homo sapiens) [18] and 1.29 in assay [19]. Besides, the z-score is -0.651 in [7]; -1.72 (inactive) in assay [9]; -2.18 (inactive) in assay [11]; 1.66 (inactive) in assay [12]; 0.0736 (inactive) in assay [13]; 3.93 (inactive) in assay [14].

With `Cc1ccc(S[C@]2(C(=O)O)CC(=O)N(C3CCCCC3)[C@@H]2c2ccc(CO)cc2)cc1`, the composite z-score in assay [1] came to 2.04; in assay [2] it was 1.16; in assay [3] it was 0.552; in assay [4], 0.991; in [5], 0.271; in assay [6] it was 0.257. The composite z-score in the assay with Lefty1 is -0.776; in assay [8], 0.899; in assay [10], 0.219; in assay [15], 1.28; in assay [16], 0.112; in the assay with Torsin-1A (Homo sapiens) [17] it was -0.284. The composite z-score was -0.249 with Torsin-1A (Homo sapiens) [18] and -0.265 in assay [19]. Further, the z-score is 0.991 in [7]; 0.186 (inactive) in [9]; -0.0359 (inactive) in assay [11]; -0.78 (inactive) in [12]; -0.116 (inactive) in [13]; -0.337 (inactive) in assay [14].

On to `O=C1N(CCS(=O)(=O)c2ccccc2)Cc2ccccc2C[C@@]12COC(c1ccc(OCCCO)cc1)=N2`, for which the composite z-score is 2.25 in assay [1]; 1.26 in [2]; 1.04 in [3]; 0.841 in assay [4]; 1.4 in [5]; 0.962 in assay [6]. Also, the composite z-score in the assay with Lefty1 stood at 0.619; in assay [8], 1.15; in assay [10] it was 0.933; in assay [15], 0.758; in assay [16], 0.325; with Torsin-1A (Homo sapiens) [17], 0.701. Further, the composite z-score turned out to be 0.945 with Torsin-1A (Homo sapiens) [18] and 2.03 in assay [19]. Besides, the z-score was 0.367 in [7]; -0.966 (inactive) in assay [9]; -4.36 (inactive) in [11]; 0.898 (inactive) in assay [12]; -0.183 (inactive) in [13]; -2.06 (inactive) in assay [14].

With `CC1CC/C=C\[C@H]2OC34C=CCN(c5ccc(Cl)cc5)C(=O)[C@H]3N(C(CO)C(C)C)C(=O)[C@]4(C)C2C(=O)O1` (stereo not given in full), the composite z-score is 0.776 in assay [1]; -0.512 in assay [2]; -0.432 in assay [3]; -0.787 in assay [4]; -0.648 in assay [5]; -0.87 in assay [6]. In addition, the composite z-score in the assay on Lefty1 is -0.626; in assay [8], -0.281; in assay [10] it was -0.293; in assay [15] it was -1.17; in assay [16], -0.128; with Torsin-1A (Homo sapiens) [17], 1.3. The composite z-score is 1.45 with Torsin-1A (Homo sapiens) [18] and 0.14 in assay [19]. In addition, the z-score in [7] was 0.34; in assay [9], -0.391 (inactive); in assay [11], 0.24 (inactive); in [12] it was 0.971 (inactive); in [13], 0.199 (inactive); in assay [14], -0.27 (inactive).

Turning to `C=CC[C@]1(C(=O)NCC(O)CO)N=C(c2ccc(OCCCO)cc2)O[C@H]1c1ccccc1N=[N+]=[N-]` (stereo not given in full), the composite z-score was found to be 2.28 in assay [1]; 0.653 in [2]; 0.302 in assay [3]; 0.66 in [4]; 1.1 in [5]; 0.264 in assay [6]. Also, the composite z-score in the assay with Lefty1 was -0.661; in [8] it was 0.986; in assay [10], 0.257; in [15] it was 1.4; in [16], 0.215; with Torsin-1A (Homo sapiens) [17], 0.16. The figures for the composite z-score (with Torsin-1A (Homo sapiens) [18]; in assay [19]) were 1.46 and -0.723, respectively. Also, the z-score in [7] was -0.152; in [9], -6.91 (inactive); in assay [11], -1.4 (inactive); in assay [12] it was -0.323 (inactive); in [13], 1.24 (inactive); in assay [14] it was -0.652 (inactive).
